Laboratory results as given in PubChem BioAssay.
Active and inactive are the calls of the source.

Legend:
[1] = binders of probe aFSTL3 on microarray, primary screen, stem cell growth factor project, biochemical, small-molecule microarray, fluorescence 635/667 (AID 1064); details: higher = more signal;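 also: measures binding of the biotinylated anti-FSTL3 antibody to printed compounds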
[2] = binders from COS7 lysate, DM2A8 probe, primary screen, torsin A project, cell lysate, small-molecule microarray, fluorescence 635/667 (AID 1065); details: higher = more signal, COS7 lysate expressing mutant human TOR1A
[3] = binders of probe aFGF2 on microarray, primary screen, stem cell growth factor project, biochemical, small-molecule microarray, fluorescence 635/667 (AID 1067); details: higher = more signal;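 also: measures binding of biotinylated aFGF2 protein to printed compounds on slides; z-score merges feature fluorescence and signal-to-noise across triplicate slides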
[4] = binders of probe aFGF10 on microarray, primary screen, stem cell growth factor project, biochemical, small-molecule microarray, fluorescence 635/667 (AID 1071); details: higher = more signal;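 also: score merges 667 nm spot intensity and signal to noise from triplicate slides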
[5] = target: Neurogenic locus notch homolog protein 2 (Homo sapiens) (UniProt Q04721); assay: Notch2 binders on small-molecule microarrays, primary screen, biochemical, small-molecule microarray, 635 nm fluorescence, stem cell growth factors (AID 1073); details: Notch2 binding, higher = more signal
[6] = target: Pro-neuregulin-1, membrane-bound isoform (Homo sapiens) (UniProt Q02297); assay: NRG1 binders on small-molecule microarrays, primary screen, psychiatric disease protein project, biochemical, small-molecule microarray, fluorescence 635/667 (AID 1075); details: NRG1 binding, 635 nm fluorescence, higher = more signal;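 also: score combines 667 nm spot fluorescence with signal to noise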
[7] = tested on: Neuregulin-1 EGF-like domain; assay: binders of neuregulin-1 EGF-like domain, primary screen, biochemical, small-molecule microarray, 635 nm fluorescence (AID 1081); details: small-molecule microarray binding, higher = more signal;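 also: binding of the protein to compounds printed on small-molecule microarray slides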
[8] = FRG1 promoter luciferase signal modulators, primary screen, FRG1 inhibition for FSHD, cell-based, C2C12 myotubes, firefly/Renilla luciferase, luminescence (AID 1084); details: higher = more signal, called active from +8 up or from −8 down
[9] = binders of probe aFST on microarray, primary screen, stem cell growth factor project, biochemical, small-molecule microarray, fluorescence 635/667 (AID 1086); details: higher = more signal;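 also: score merges 667 nm fluorescence with signal-to-noise of each printed compound spot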
[10] = binders of probe aHhip on microarray, primary screen, stem cell growth factor project, biochemical, small-molecule microarray, fluorescence 635/667 (AID 1087); details: higher = more signal;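 also: score merges spot fluorescence at 667nm with spot signal to noise ratio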
[11] = tested on: PRMT1 (protein arginine N-methyltransferase 1); assay: PRMT1 binders on small-molecule microarrays, primary screen, biochemical, small-molecule microarray, 635 nm fluorescence (AID 1088); details: small-molecule microarray binding, higher = more signal;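 also: binding of Prmt1 protein to compounds spotted on small-molecule microarray slides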
[12] = yeast growth modulation, basal conditions, primary screen, YJM789 clinical isolate, OD600, 24 h (AID 1089);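 also: growth of clinical yeast isolate S. cerevisiae YJM 789 seeded 1000 cells per well; test concentration not given here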; details: S. cerevisiae YJM789 growth, higher = more signal, called active from +8 up or from −8 down
[13] = fission yeast growth modulation, primary screen, strain 972, OD600, 24 h, no modulator (AID 1090);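 also: basal condition with compound alone and no growth modifier present; test concentration not given here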; details: S. pombe 972 growth, higher = more signal, called active from +8 up or from −8 down
[14] = S. cerevisiae growth modulation with rapamycin, primary screen, strain BY4716, OD600, 96 h (AID 1091); details: higher = more signal, called active from +8 up or from −8 down; also: test concentration not given here
[15] = target: Torsin-1A-interacting protein 2 (Homo sapiens) (UniProt Q8NFQ8); assay: LULL1 binders on small-molecule microarray, primary screen, cell lysate, human LULL1 lysate, 635/667 nm fluorescence (AID 1092); details: hLULL1 lysate binding, 635 nm fluorescence, higher = more signal;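 also: probe is lysate of COS7 cells overexpressing human LULL1; score merges per-feature 667 nm fluorescence with signal-to-noise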
[16] = E. coli growth modulation, two-sided OD650, primary screen, E. coli filamentation project, strain DRC41, 24 h (AID 1093); details: OD650, 24 h, higher = more signal, called active from +8 up or from −8 down;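 also: MC1000 strain lacking acrAB efflux and sulA so SOS filamentation is blocked; test concentration not given here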
[17] = small-molecule microarray binders of probe aLefty2, primary screen, biochemical, biotinylated probe, 635/667 nm fluorescence (AID 1094); details: higher = more signal;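 also: score merges spot fluorescence near 667 nm with spot signal-to-noise ratio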
[18] = tested on: Noggin (protein binding on small-molecule microarray); assay: Noggin binders on small-molecule microarray, primary screen, biochemical, 635/667 nm fluorescence (AID 1095); details: 635 nm fluorescence, higher = more signal;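 also: score merges 667 nm feature fluorescence with signal to noise over triplicate slides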
[19] = target: Neurogenic locus notch homolog protein 3 (Homo sapiens) (UniProt Q9UM47); assay: NOTCH3 binders on small-molecule microarray, primary screen, biochemical, 635/667 nm fluorescence (AID 1096); details: NOTCH3 binding, 635 nm fluorescence, higher = more signal
[20] = small-molecule microarray binders of probe aEGFR, primary screen, biochemical, biotinylated probe, 635/667 nm fluorescence (AID 1097); details: higher = more signal;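 also: probe is a biotinylated anti-EGFR antibody binding compounds printed on slides; score combines fluorescence near 667 nm and signal to noise of each spot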

Pro-neuregulin-1, membrane-bound isoform (Homo sapiens), sequence (Q02297 whole entry, looked up, the tested form may be a part, canonical isoform): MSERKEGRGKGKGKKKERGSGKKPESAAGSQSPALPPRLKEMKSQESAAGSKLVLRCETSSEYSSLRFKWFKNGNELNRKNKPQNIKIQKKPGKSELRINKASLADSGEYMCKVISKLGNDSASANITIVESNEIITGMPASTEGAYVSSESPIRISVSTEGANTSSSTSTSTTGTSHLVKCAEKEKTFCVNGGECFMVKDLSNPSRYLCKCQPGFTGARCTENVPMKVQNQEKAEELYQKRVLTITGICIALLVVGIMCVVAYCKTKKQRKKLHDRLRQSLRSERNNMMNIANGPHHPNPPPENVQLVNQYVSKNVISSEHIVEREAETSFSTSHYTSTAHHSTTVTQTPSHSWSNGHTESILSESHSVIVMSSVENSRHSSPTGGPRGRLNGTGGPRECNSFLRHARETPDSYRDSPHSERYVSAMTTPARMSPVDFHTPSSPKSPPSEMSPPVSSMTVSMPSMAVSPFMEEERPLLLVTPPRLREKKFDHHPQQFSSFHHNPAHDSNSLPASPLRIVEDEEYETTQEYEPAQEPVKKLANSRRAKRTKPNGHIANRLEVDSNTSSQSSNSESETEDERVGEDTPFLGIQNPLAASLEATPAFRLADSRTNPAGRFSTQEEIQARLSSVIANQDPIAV
Neurogenic locus notch homolog protein 3 (Homo sapiens), sequence (Q9UM47 whole entry, looked up): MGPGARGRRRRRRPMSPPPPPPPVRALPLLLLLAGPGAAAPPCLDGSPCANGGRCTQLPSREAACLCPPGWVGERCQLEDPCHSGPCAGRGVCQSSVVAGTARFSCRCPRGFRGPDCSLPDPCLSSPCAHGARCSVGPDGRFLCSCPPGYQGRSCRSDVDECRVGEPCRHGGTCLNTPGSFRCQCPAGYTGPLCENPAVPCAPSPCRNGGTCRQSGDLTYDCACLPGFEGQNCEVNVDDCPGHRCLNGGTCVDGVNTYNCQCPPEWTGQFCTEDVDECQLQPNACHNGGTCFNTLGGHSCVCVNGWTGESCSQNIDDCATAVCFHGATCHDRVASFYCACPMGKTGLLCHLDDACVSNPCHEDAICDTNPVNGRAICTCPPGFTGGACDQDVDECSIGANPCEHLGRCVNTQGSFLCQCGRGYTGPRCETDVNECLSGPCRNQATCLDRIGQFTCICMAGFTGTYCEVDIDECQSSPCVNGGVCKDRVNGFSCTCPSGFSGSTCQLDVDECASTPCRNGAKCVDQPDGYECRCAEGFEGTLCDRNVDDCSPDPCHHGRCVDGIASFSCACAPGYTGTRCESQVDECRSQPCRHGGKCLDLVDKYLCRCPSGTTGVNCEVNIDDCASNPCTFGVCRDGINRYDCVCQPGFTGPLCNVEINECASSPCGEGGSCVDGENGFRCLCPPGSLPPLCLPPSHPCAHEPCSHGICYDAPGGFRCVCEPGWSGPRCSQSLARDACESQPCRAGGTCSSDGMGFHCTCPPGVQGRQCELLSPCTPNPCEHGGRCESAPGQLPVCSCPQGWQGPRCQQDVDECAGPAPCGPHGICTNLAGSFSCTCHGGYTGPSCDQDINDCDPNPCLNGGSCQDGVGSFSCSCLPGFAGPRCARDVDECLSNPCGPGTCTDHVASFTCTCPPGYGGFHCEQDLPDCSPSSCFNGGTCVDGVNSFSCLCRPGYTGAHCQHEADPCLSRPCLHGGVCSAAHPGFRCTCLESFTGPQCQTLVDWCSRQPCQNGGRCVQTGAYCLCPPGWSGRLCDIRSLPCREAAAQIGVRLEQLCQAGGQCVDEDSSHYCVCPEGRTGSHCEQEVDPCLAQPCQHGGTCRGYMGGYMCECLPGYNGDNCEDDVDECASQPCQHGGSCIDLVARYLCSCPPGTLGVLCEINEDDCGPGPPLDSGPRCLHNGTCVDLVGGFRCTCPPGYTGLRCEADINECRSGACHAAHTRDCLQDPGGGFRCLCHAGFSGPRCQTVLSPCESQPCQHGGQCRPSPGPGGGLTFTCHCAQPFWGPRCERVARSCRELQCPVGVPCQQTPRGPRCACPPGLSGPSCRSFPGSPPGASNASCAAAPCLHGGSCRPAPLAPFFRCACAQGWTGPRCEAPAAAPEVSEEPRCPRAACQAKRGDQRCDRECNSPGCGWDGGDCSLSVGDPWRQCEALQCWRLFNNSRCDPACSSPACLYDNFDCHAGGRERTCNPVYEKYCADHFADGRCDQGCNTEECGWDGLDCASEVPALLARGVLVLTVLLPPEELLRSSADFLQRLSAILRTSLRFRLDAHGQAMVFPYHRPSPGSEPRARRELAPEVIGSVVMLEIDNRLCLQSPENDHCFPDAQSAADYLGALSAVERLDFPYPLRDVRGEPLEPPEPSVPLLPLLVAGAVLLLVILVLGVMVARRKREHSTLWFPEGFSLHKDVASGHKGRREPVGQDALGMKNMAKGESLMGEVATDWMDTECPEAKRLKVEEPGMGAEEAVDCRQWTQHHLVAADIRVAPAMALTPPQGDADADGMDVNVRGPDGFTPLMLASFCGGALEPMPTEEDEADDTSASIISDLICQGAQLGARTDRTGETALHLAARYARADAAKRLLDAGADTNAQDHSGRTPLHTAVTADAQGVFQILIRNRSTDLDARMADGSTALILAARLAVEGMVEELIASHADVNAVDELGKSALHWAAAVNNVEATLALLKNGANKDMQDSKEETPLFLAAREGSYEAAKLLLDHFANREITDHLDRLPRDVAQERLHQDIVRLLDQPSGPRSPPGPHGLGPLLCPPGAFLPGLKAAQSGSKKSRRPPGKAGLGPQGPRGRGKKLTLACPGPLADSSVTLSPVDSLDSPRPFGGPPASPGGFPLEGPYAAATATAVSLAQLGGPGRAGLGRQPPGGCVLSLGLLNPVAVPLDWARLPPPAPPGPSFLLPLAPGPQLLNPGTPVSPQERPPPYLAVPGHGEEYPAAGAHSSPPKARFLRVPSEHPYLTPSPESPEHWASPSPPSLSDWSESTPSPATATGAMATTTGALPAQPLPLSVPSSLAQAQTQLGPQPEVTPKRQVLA
Torsin-1A-interacting protein 2 (Homo sapiens), sequence (Q8NFQ8 whole entry, looked up): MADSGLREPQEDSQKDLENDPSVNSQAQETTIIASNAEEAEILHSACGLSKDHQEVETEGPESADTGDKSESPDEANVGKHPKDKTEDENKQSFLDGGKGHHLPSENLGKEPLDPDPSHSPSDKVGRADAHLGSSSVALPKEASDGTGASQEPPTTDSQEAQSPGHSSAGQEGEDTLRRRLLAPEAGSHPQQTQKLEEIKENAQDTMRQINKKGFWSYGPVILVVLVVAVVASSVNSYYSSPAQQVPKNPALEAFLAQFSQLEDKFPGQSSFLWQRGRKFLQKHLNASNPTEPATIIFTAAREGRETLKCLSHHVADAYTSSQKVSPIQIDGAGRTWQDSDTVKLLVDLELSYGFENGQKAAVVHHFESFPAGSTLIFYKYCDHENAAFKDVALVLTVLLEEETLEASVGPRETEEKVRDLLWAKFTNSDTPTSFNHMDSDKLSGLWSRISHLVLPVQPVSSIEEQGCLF

| Structure (SMILES) | composite z-score [1] | composite z-score [2] | composite z-score [3] | composite z-score [4] | composite z-score [5] | composite z-score [6] | composite z-score [7] | z-score [8] | composite z-score [9] | composite z-score [10] | composite z-score [11] | z-score [12] | z-score [13] | z-score [14] | composite z-score [15] | z-score [16] | composite z-score [17] | composite z-score [18] | composite z-score [19] | composite z-score [20] |
| --- | --- | --- | --- | --- | --- | --- | --- | --- | --- | --- | --- | --- | --- | --- | --- | --- | --- | --- | --- | --- |
| COc1ccc([Si](C)(C)[C@H]2[C@H](CCO)O[C@@]3(C(=O)N(Cc4cccc(NC(=O)[C@H](C)O)c4)c4ccccc43)[C@@H]2C)cc1 | -0.456 | 0.634 | -0.101 | 0.136 | 0.612 | 0.84 | 1.22 | -2.68 (inactive) | -0.0054 | 0.212 | 1.54 | 1.62 (inactive) | 0.562 (inactive) | 7.56 (inactive) | 2.47 | 1.24 (inactive) | -0.0664 | 1.24 | 1.09 | -0.013 |
| O=C1[C@H]2[C@H]3[C@H](O)[C@H](O)CC(=NOC[C@@H](O)COCc4ccco4)[C@@H]3CC[C@H]2C(=O)N1c1ccc(F)cc1F | -0.469 | 1.4 | -0.128 | 0.138 | 0.21 | -0.592 | -0.574 | -0.24 (inactive) | -0.128 | 0.177 | 0.601 | -0.236 (inactive) | 0.0766 (inactive) | -1.25 (inactive) | -1.34 | 0.363 (inactive) | -0.223 | 1.01 | 0.0986 | -0.0828 |
| C[C@@H]1CCC2C(=O)N(Cc3ccccc3)C[C@@H](O)CN2[C@H]1c1ccc(Br)cc1 (stereo not given in full) | -0.364 | 0.381 | -0.145 | 0.84 | -0.05 | 0.0596 | 0.963 | -0.765 (inactive) | -0.0584 | -0.0618 | 1.39 | -1.91 (inactive) | -3.75 (inactive) | -0.26 (inactive) | 1.5 | 0.369 (inactive) | -0.23 | 0.542 | 0.158 | -0.115 |
| COc1ccccc1CN1C(=O)c2ccccc2[C@@]2(Cc3ccccc3N(C(C)C)C2=O)[C@@H]1c1ccc(CO)cc1 | -0.111 | -0.336 | -0.186 | -0.689 | -0.294 | -0.0492 | -0.723 | -2.45 (inactive) | 0.351 | -0.374 | 0.303 | -1.69 (inactive) | -0.373 (inactive) | -1.34 (inactive) | -0.114 | 1.26 (inactive) | -0.0999 | -0.0723 | -0.186 | -0.194 |
| COc1ccc(O[C@@H]2[C@H](O)CO[C@H]2C=CC#Cc2ccccc2)cc1 | -0.389 | 0.511 | -0.159 | 0.0175 | -0.22 | 0.068 | -0.203 | -0.606 (inactive) | -0.182 | -0.0237 | 0.101 | 0.937 (inactive) | -0.777 (inactive) | 0.958 (inactive) | 0.0101 | 0.338 (inactive) | -0.197 | 0.347 | -0.413 | -0.228 |
| CCOC(=O)NN=C1C[C@@H](O)[C@@H](O)[C@@H]2[C@@H]3C(=O)N(C4CCCCC4)C(=O)[C@@H]3CC[C@@H]12 | -0.236 | 0.584 | -0.194 | 0.469 | 0.489 | -0.123 | -0.424 | -0.371 (inactive) | 0.554 | -0.132 | -0.319 | -1.33 (inactive) | -0.895 (inactive) | -0.495 (inactive) | 0.156 | 0.637 (inactive) | -0.028 | 0.257 | 0.324 | -0.0329 |
| c1ccc(C2NCCc3c2[nH]c2ccccc32)cc1 (stereo not given) | 0.136 | 0.548 | 0.0183 | 0.0913 | -0.443 | 0.464 | 0.233 | -0.151 (inactive) | -0.16 | -0.128 | -0.339 | -0.272 (inactive) | -2.36 (inactive) | -0.962 (inactive) | 0.872 | -0.937 (inactive) | -0.126 | 0.388 | -0.246 | 0.122 |
